These results are taken from paper PMC5540273 (PLoS ONE, 2017).

Structures are written as SMILES.

Test systems include ACVR1; ACVR2A; ACVR2B; ACVRL1; ADCK4; AKT1; AKT2; AKT3; ALK; ANKK1; AURKA; AURKB; AURKC; AXL.
Common to all, as to settings: concentration: 1 μM, replicates: in singlicate; n = 1
The subject of the next experiment is T1, ADCK3.
T1 construct: gene CABC1

In another experiment the test system is T2, AMPK-alpha1.
T2 construct: gene PRKAA1

Another experiment deals with T3, AMPK-alpha2.
T3 construct: gene PRKAA2

A further experiment deals with T4, ARK5.
T4 construct: gene NUAK1

The test system of another experiment is T5, ASK1.
T5 construct: gene MAP3K5

A further experiment has as its system T6, ASK2.
T6 construct: gene MAP3K6
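Note: KINOMEscan kinase panel screen.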

With `Nc1nccc(-c2c(-c3ccc(F)cc3)ncn2C2CCN(Cc3ccccc3)CC2)n1` [SB-219980], the “%Inh” value with ACVR1 came out at 7%; in the experiment with ACVR2A, 0%; in the experiment with ACVR2B, 0%; in the experiment with ACVRL1 it was 9%; in the experiment with ADCK3 it was 0%; with ADCK4 it was 55%. In addition, the “%Inh” value in the experiment on AKT1 came out at 15%; in the experiment on AKT2, 0%; with AKT3 it was 0%; in the experiment on ALK, 16%; in the experiment on AMPK-alpha1 it was 0%; with AMPK-alpha2, 3%. For the same compound, the “%Inh” value in the experiment with ANKK1 is 59%; with ARK5 it was 15%; with ASK1 it was 0%; with ASK2 it was 0%; in the experiment on AURKA it was 21%; with AURKB it was 22%. Further, the “%Inh” value is recorded as 0% with AURKC and 9% in the experiment on AXL.
On to `CCn1c(-c2ccccc2)nc2cnccc21` [SB-733416], for which the “%Inh” value amounted to 23% with ACVR1; 20% in the experiment on ACVR2A; 15% with ACVR2B; 10% in the experiment with ACVRL1; 8% in the experiment with ADCK3; 0% in the experiment with ADCK4. The “%Inh” value with AKT1 is on record as 0%; with AKT2, 14%; with AKT3, 0%; in the experiment on ALK, 36%; in the experiment on AMPK-alpha1, 0%; in the experiment on AMPK-alpha2, 0%. Also, the “%Inh” value with ANKK1 was 0%; in the experiment with ARK5 it was 8%; in the experiment with ASK1, 28%; with ASK2, 17%; with AURKA it was 0%; in the experiment with AURKB it was 0%. Moreover, the “%Inh” value in the experiment on AURKC was determined as 30%; with AXL, 10%.
With `Cc1ccc(NC(=O)Nc2ccccc2F)cc1-c1ccc(C(=O)Nc2ccncc2)cc1` [GSK1398477], the “%Inh” value in the experiment on ACVR1 worked out at 32%; in the experiment on ACVR2A it was 21%; in the experiment on ACVR2B, 14%; in the experiment with ACVRL1 it was 5%; with ADCK3, 22%; in the experiment with ADCK4, 25%. The “%Inh” value in the experiment with AKT1 is 0%; in the experiment with AKT2 it was 22%; in the experiment on AKT3, 0%; in the experiment on ALK, 25%; in the experiment on AMPK-alpha1 it was 7%; in the experiment with AMPK-alpha2 it was 23%. Besides, the “%Inh” value is recorded as 0% with ANKK1; 8% with ARK5; 12% in the experiment on ASK1; 21% with ASK2; 0% with AURKA; 0% in the experiment on AURKB. In addition, the results for the “%Inh” value with AURKC and in the experiment on AXL were 27% and 25%, respectively.
For the compound `Nc1cccc(-c2ccc3c(N)n[nH]c3c2)n1` [GSK2192730], the “%Inh” value was determined as 0% in the experiment on ACVR1; 0% in the experiment with ACVR2A; 9% in the experiment on ACVR2B; 0% with ACVRL1; 1% in the experiment with ADCK3; 0% in the experiment on ADCK4. Also, the “%Inh” value in the experiment with AKT1 stood at 0%; in the experiment with AKT2, 0%; in the experiment with AKT3 it was 0%; in the experiment with ALK, 21%; in the experiment with AMPK-alpha1 it was 0%; with AMPK-alpha2, 0%. In addition, the “%Inh” value amounted to 17% in the experiment on ANKK1; 0% with ARK5; 0% in the experiment with ASK1; 13% in the experiment with ASK2; 8% with AURKA; 15% with AURKB. In addition, the “%Inh” value was found to be 22% in the experiment with AURKC and 0% in the experiment on AXL.
`Nc1ncnc2occ(-c3ccc4c(c3)CCN4C(=O)Cc3cc(F)ccc3F)c12` [GSK2645446]: the “%Inh” value came to 0% with ACVR1; 0% with ACVR2A; 0% in the experiment on ACVR2B; 0% in the experiment on ACVRL1; 8% in the experiment with ADCK3; 0% with ADCK4. Moreover, the “%Inh” value in the experiment with AKT1 was found to be 0%; in the experiment with AKT2 it was 0%; with AKT3, 0%; in the experiment on ALK, 0%; with AMPK-alpha1 it was 4%; in the experiment on AMPK-alpha2, 0%. The “%Inh” value in the experiment on ANKK1 is listed as 3%; in the experiment on ARK5 it was 12%; in the experiment with ASK1 it was 0%; in the experiment with ASK2 it was 0%; in the experiment with AURKA it was 0%; with AURKB, 48%. The “%Inh” value with AURKC was 40%; in the experiment on AXL, 34%.
Regarding `Cc1c(Cn2c3ccccc3n3c(=O)cc(N4CCOCC4)nc23)cccc1C(F)(F)F` [GSK2306394], the “%Inh” value in the experiment with ACVR1 worked out at 10%; with ACVR2A, 6%; with ACVR2B it was 0%; with ACVRL1, 9%; with ADCK3, 0%; in the experiment with ADCK4, 0%. Besides, the “%Inh” value worked out at 0% in the experiment on AKT1; 19% in the experiment on AKT2; 0% in the experiment with AKT3; 2% in the experiment with ALK; 0% in the experiment on AMPK-alpha1; 0% with AMPK-alpha2. Further, the “%Inh” value in the experiment on ANKK1 amounted to 0%; with ARK5, 8%; in the experiment on ASK1 it was 0%; in the experiment on ASK2 it was 8%; in the experiment on AURKA, 0%; in the experiment on AURKB it was 9%. Also, the “%Inh” value in the experiment on AURKC worked out at 14%; in the experiment on AXL, 5%.
In the case of `COc1ccc(-c2coc3ccc(-c4nnc(C)o4)cc23)cc1`, the “%Inh” value in the experiment with ACVR1 is reported as 0%; with ACVR2A, 5%; in the experiment with ACVR2B, 0%; in the experiment on ACVRL1 it was 27%; with ADCK3, 9%; in the experiment with ADCK4 it was 0%. Further, the “%Inh” value in the experiment with AKT1 amounted to 8%; in the experiment with AKT2 it was 0%; in the experiment on AKT3 it was 2%; with ALK, 0%; with AMPK-alpha1, 0%; with AMPK-alpha2, 3%. The “%Inh” value with ANKK1 was 0%; with ARK5 it was 0%; in the experiment on ASK1, 0%; with ASK2 it was 10%; with AURKA it was 0%; in the experiment with AURKB, 18%. Moreover, the “%Inh” value in the experiment with AURKC and with AXL was 0% throughout.
As for `Cc1ccccc1-c1cc(-c2c[nH]nc2-c2ccccn2)ccn1` [GW680061], the “%Inh” value in the experiment with ACVR1 is listed as 9%; in the experiment on ACVR2A, 0%; in the experiment on ACVR2B, 0%; in the experiment on ACVRL1 it was 0%; in the experiment with ADCK3, 1%; with ADCK4, 12%. Further, the “%Inh” value is 0% in the experiment with AKT1; 3% with AKT2; 0% in the experiment with AKT3; 22% in the experiment with ALK; 1% in the experiment on AMPK-alpha1; 0% in the experiment with AMPK-alpha2. The “%Inh” value was 0% in the experiment with ANKK1; 0% in the experiment with ARK5; 0% in the experiment on ASK1; 14% with ASK2; 0% in the experiment with AURKA; 4% with AURKB. Also, the “%Inh” value was 6% with AURKC and 0% with AXL.
In the case of `CC(=O)c1c(C)c2cnc(Nc3ccc(N4CCNCC4)cn3)nc2n(C2CCCC2)c1=O`, the “%Inh” value in the experiment on ACVR1, in the experiment on ACVR2A, in the experiment on ACVR2B, in the experiment on ACVRL1, in the experiment on ADCK3 and in the experiment with ADCK4 was 0% in each case. Besides, the “%Inh” value in the experiment on AKT1 is recorded as 0%; in the experiment on AKT2 it was 0%; with AKT3, 11%; with ALK it was 5%; in the experiment on AMPK-alpha1, 0%; with AMPK-alpha2, 0%. In addition, the “%Inh” value in the experiment with ANKK1, in the experiment on ARK5, in the experiment on ASK1, in the experiment with ASK2, in the experiment on AURKA and in the experiment on AURKB was 0% each time. Besides, the “%Inh” value in the experiment on AURKC and with AXL was 0% each time.
Turning to `Cn1cnc2c(N)ncnc21` [SKF-97623], the “%Inh” value with ACVR1 came out at 0%; in the experiment with ACVR2A it was 0%; with ACVR2B it was 0%; with ACVRL1, 0%; with ADCK3, 0%; in the experiment on ADCK4 it was 17%. Besides, the “%Inh” value in the experiment with AKT1 was determined as 0%; in the experiment on AKT2, 0%; in the experiment with AKT3 it was 0%; with ALK, 28%; with AMPK-alpha1, 5%; in the experiment with AMPK-alpha2, 0%. Moreover, the “%Inh” value with ANKK1 is 0%; in the experiment on ARK5 it was 0%; with ASK1, 0%; in the experiment on ASK2, 0%; with AURKA, 5%; in the experiment on AURKB, 0%. Further, the “%Inh” value in the experiment with AURKC is listed as 0%; in the experiment with AXL it was 10%.
